According to PubChem BioAssay (NCI):
This is part of a sample that, as a whole, favours compounds with a hit. Of some 79,000 tested, about 15% had one in any assay. Active and inactive are the calls of the source. Cut-off read from the data, not from the text of the source: active = growth inhibition above about 70%; inactive = the rest.

Assay: NCI Yeast Anticancer Drug Screen. Data for the bub3 strain (AID 167)
Conditions: S. cerevisiae bub3 mutant strain, at 3.7 µM, hits give high values
Procedure, shortened: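 Yeast carrying a defined mutation is treated with each compound, and growth is compared with that of vehicle-exposed cells to give inhibition.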

**Q.** Which growth inhibition does the source give for CCC/C(Cl)=N\OC(=O)Nc1cccc(C(F)(F)F)c1 here?
**A.** The growth inhibition was 44% (inactive).

**Q.** With [O-][n+]1c2ccc(O)cc2nc2ccc(Cl)cc21 as the molecule, how does the growth inhibition read?
**A.** Its growth inhibition is 2% (inactive).

**Q.** For Clc1ccccc1C1OC1c1ccccc1Cl (stereo not drawn), which growth inhibition is on record?
**A.** The growth inhibition was -53% (inactive).

**Q.** With c1ccc2c(c1)c1ncccc1c1nccnc21 as the molecule, how does the growth inhibition read?
**A.** Its growth inhibition is -2% (inactive).

**Q.** Which growth inhibition does the source give for CC(=O)Nc1ccc2c(c1)C(=Nc1ccc(C(=O)O)cc1)c1ccccc1-2 here?
**A.** Its growth inhibition is -5% (inactive).

**Q.** For COc1ccc(OC)c2cc3ccccc3cc12, which growth inhibition is on record?
**A.** The growth inhibition was 8% (inactive).

**Q.** With COc1cc(C2c3cc4c(cc3OC(NNc3ccccc3)C2C)OCO4)cc(OC)c1OC (stereo not drawn) as the molecule, how does the growth inhibition read?
**A.** Its growth inhibition is 20% (inactive).

**Q.** Which growth inhibition does the source give for O=C1c2cc([N+](=O)[O-])ccc2-c2cccc(F)c21 here?
**A.** Its growth inhibition is -7% (inactive).

**Q.** With CCCCCCCCCCCC(=O)N(C)C as the molecule, how does the growth inhibition read?
**A.** Its growth inhibition is -28% (inactive).

**Q.** With CCCCCCCCCCCC1=C(O)C(=O)C=C(O)C1=O as the molecule, how does the growth inhibition read?
**A.** The growth inhibition was -4% (inactive).

**Q.** For Cc1ccc(CSC(N)=Nc2ccccc2)cc1C, which growth inhibition is on record?
**A.** The growth inhibition was 5% (inactive).

**Q.** For CCCCCCCCCCC1CCC(=O)O1 (stereo not drawn), which growth inhibition is on record?
**A.** The growth inhibition was 0% (inactive).

**Q.** For O=[N+]([O-])c1cc(CCl)ccc1CCl, which growth inhibition is on record?
**A.** The growth inhibition was 2% (inactive).

**Q.** For Nc1ccc2c(c1)C(=O)c1cccc(N)c1C2=O, which growth inhibition is on record?
**A.** Its growth inhibition is 2% (inactive).

**Q.** With CCCCCCCCCCNC(=O)OCC as the molecule, how does the growth inhibition read?
**A.** Its growth inhibition is -18% (inactive).

**Q.** For CC1=C(C)Cc2c(O)ccc(O)c2C1, which growth inhibition is on record?
**A.** Its growth inhibition is -5% (inactive).

**Q.** Which growth inhibition does the source give for COc1ccc2c(c1)C(=O)c1ccccc1C2 here?
**A.** Its growth inhibition is 67% (inactive).

**Q.** Which growth inhibition does the source give for CCC(=O)OCCn1c2nc(=O)[nH]c(=O)c-2nc2cc(C)c(C)cc21 here?
**A.** Its growth inhibition is -4% (inactive).

**Q.** For O=C(OCCN1CCCCCC1)C(c1ccsc1)C1CCCCC1 (stereo not drawn), which growth inhibition is on record?
**A.** Its growth inhibition is 14% (inactive).

**Q.** With Oc1c(Br)cc(Br)cc1C1CCCCC1 as the molecule, how does the growth inhibition read?
**A.** Its growth inhibition is 19% (inactive).

**Q.** Which growth inhibition does the source give for CC1(C)[C@@H]2CC[C@]1(C)[C@H](OC(=O)CSC#N)C2 here?
**A.** The growth inhibition was 13% (inactive).

**Q.** With S=C(N/N=C(/c1ccccc1)c1ccccn1)N1CCCCCC1 as the molecule, how does the growth inhibition read?
**A.** The growth inhibition was 16% (inactive).

**Q.** For Cc1ccc2[nH]c3c(C)c4cc[n+](C)cc4c(C)c3c2c1, which growth inhibition is on record?
**A.** Its growth inhibition is 24% (inactive).

**Q.** For CNC(=O)OCc1c(COC(=O)NC)c(-c2ccc(-c3ccccc3)cc2)n(C)c1C, which growth inhibition is on record?
**A.** Its growth inhibition is -15% (inactive).

**Q.** For COc1ccccc1/C=C1\Sc2scc(-c3cccc([N+](=O)[O-])c3)[n+]2C1=O, which growth inhibition is on record?
**A.** Its growth inhibition is 96% (active).

**Q.** For O=[N+]([O-])c1ccc2c(c1)C(N1CCN(CCO)CC1)Cc1ccc(F)cc1S2 (stereo not drawn), which growth inhibition is on record?
**A.** The growth inhibition was -4% (inactive).

**Q.** Which growth inhibition does the source give for Cc1ccc(CCC2=CCCc3c2ccc2ccccc32)cc1 here?
**A.** Its growth inhibition is -2% (inactive).

**Q.** With O=[N+]([O-])c1cccc2nccc(NCCCO)c12 as the molecule, how does the growth inhibition read?
**A.** The growth inhibition was -13% (inactive).

**Q.** Which growth inhibition does the source give for Cc1ccc(-n2cc(-c3ccc(Cl)cc3)c(C#N)c2N)cc1 here?
**A.** The growth inhibition was -5% (inactive).

**Q.** With Cc1ccc(S/N=C\c2ccccc2O)cc1 as the molecule, how does the growth inhibition read?
**A.** The growth inhibition was -6% (inactive).

**Q.** For O=C(O)C1OC1(c1cccc(Cl)c1)c1ccccc1Cl (stereo not drawn), which growth inhibition is on record?
**A.** Its growth inhibition is -5% (inactive).

**Q.** With NC(=S)N/N=C\c1nccc2ccccc12 as the molecule, how does the growth inhibition read?
**A.** The growth inhibition was -15% (inactive).

**Q.** With Clc1cccc(C(Nc2nncs2)Nc2nncs2)c1Cl as the molecule, how does the growth inhibition read?
**A.** The growth inhibition was 0% (inactive).

**Q.** For O=C(OCC=C1CCCC1)c1cc([N+](=O)[O-])cc([N+](=O)[O-])c1, which growth inhibition is on record?
**A.** The growth inhibition was -6% (inactive).

**Q.** For O=C(Nc1ccccc1)C(=O)C(C(=O)c1ccccc1)C(c1ccccc1)c1ccccc1 (stereo not drawn), which growth inhibition is on record?
**A.** The growth inhibition was 0% (inactive).

**Q.** For N#CN1C2CCC1CC(=O)C2, which growth inhibition is on record?
**A.** The growth inhibition was 23% (inactive).

**Q.** Which growth inhibition does the source give for COc1ccccc1C(=O)OCC1CCCN2CCCCC12 (stereo not drawn) here?
**A.** The growth inhibition was -20% (inactive).

**Q.** For CCNc1nnc(CSc2nc(-c3ccccc3)c(-c3ccccc3)[nH]2)s1, which growth inhibition is on record?
**A.** Its growth inhibition is -29% (inactive).

**Q.** Which growth inhibition does the source give for O=C1c2ccccc2-c2n[nH]c3cccc1c23 here?
**A.** Its growth inhibition is -15% (inactive).

Same assay, conditions: S. cerevisiae bub3 mutant strain, at 5.0 µM (retest, dose inferred, filed as 0.5), hits give high values

**Q.** For CCC/C(Cl)=N\OC(=O)Nc1cccc(C(F)(F)F)c1, which growth inhibition is on record?
**A.** Its growth inhibition is 9% (inactive).

**Q.** With [O-][n+]1c2ccc(O)cc2nc2ccc(Cl)cc21 as the molecule, how does the growth inhibition read?
**A.** The growth inhibition was -7% (inactive).

**Q.** Which growth inhibition does the source give for Clc1ccccc1C1OC1c1ccccc1Cl (stereo not drawn) here?
**A.** The growth inhibition was 0% (inactive).

**Q.** Which growth inhibition does the source give for c1ccc2c(c1)c1ncccc1c1nccnc21 here?
**A.** The growth inhibition was -58% (inactive).

**Q.** With CC(=O)Nc1ccc2c(c1)C(=Nc1ccc(C(=O)O)cc1)c1ccccc1-2 as the molecule, how does the growth inhibition read?
**A.** Its growth inhibition is -7% (inactive).

**Q.** Which growth inhibition does the source give for COc1ccc(OC)c2cc3ccccc3cc12 here?
**A.** Its growth inhibition is 36% (inactive).

**Q.** With COc1cc(C2c3cc4c(cc3OC(NNc3ccccc3)C2C)OCO4)cc(OC)c1OC (stereo not drawn) as the molecule, how does the growth inhibition read?
**A.** The growth inhibition was 19% (inactive).

**Q.** Which growth inhibition does the source give for O=C1c2cc([N+](=O)[O-])ccc2-c2cccc(F)c21 here?
**A.** The growth inhibition was 1% (inactive).

**Q.** With CCCCCCCCCCCC(=O)N(C)C as the molecule, how does the growth inhibition read?
**A.** Its growth inhibition is -4% (inactive).

**Q.** With CCCCCCCCCCCC1=C(O)C(=O)C=C(O)C1=O as the molecule, how does the growth inhibition read?
**A.** Its growth inhibition is 81% (active).

**Q.** For Cc1ccc(CSC(N)=Nc2ccccc2)cc1C, which growth inhibition is on record?
**A.** Its growth inhibition is 11% (inactive).

**Q.** Which growth inhibition does the source give for CCCCCCCCCCC1CCC(=O)O1 (stereo not drawn) here?
**A.** The growth inhibition was 3% (inactive).

**Q.** Which growth inhibition does the source give for O=[N+]([O-])c1cc(CCl)ccc1CCl here?
**A.** The growth inhibition was -17% (inactive).

**Q.** Which growth inhibition does the source give for Nc1ccc2c(c1)C(=O)c1cccc(N)c1C2=O here?
**A.** Its growth inhibition is 6% (inactive).

**Q.** With CCCCCCCCCCNC(=O)OCC as the molecule, how does the growth inhibition read?
**A.** The growth inhibition was -21% (inactive).

**Q.** With CC1=C(C)Cc2c(O)ccc(O)c2C1 as the molecule, how does the growth inhibition read?
**A.** Its growth inhibition is 94% (active).

**Q.** For COc1ccc2c(c1)C(=O)c1ccccc1C2, which growth inhibition is on record?
**A.** The growth inhibition was 65% (inactive).

**Q.** Which growth inhibition does the source give for CCC(=O)OCCn1c2nc(=O)[nH]c(=O)c-2nc2cc(C)c(C)cc21 here?
**A.** The growth inhibition was -2% (inactive).

**Q.** Which growth inhibition does the source give for O=C(OCCN1CCCCCC1)C(c1ccsc1)C1CCCCC1 (stereo not drawn) here?
**A.** The growth inhibition was 61% (inactive).

**Q.** For Oc1c(Br)cc(Br)cc1C1CCCCC1, which growth inhibition is on record?
**A.** The growth inhibition was 4% (inactive).

**Q.** Which growth inhibition does the source give for CC1(C)[C@@H]2CC[C@]1(C)[C@H](OC(=O)CSC#N)C2 here?
**A.** Its growth inhibition is 14% (inactive).

**Q.** Which growth inhibition does the source give for S=C(N/N=C(/c1ccccc1)c1ccccn1)N1CCCCCC1 here?
**A.** Its growth inhibition is 95% (active).

**Q.** Which growth inhibition does the source give for Cc1ccc2[nH]c3c(C)c4cc[n+](C)cc4c(C)c3c2c1 here?
**A.** Its growth inhibition is 12% (inactive).

**Q.** For CNC(=O)OCc1c(COC(=O)NC)c(-c2ccc(-c3ccccc3)cc2)n(C)c1C, which growth inhibition is on record?
**A.** Its growth inhibition is -8% (inactive).

**Q.** With COc1ccccc1/C=C1\Sc2scc(-c3cccc([N+](=O)[O-])c3)[n+]2C1=O as the molecule, how does the growth inhibition read?
**A.** The growth inhibition was 92% (active).

**Q.** With O=[N+]([O-])c1ccc2c(c1)C(N1CCN(CCO)CC1)Cc1ccc(F)cc1S2 (stereo not drawn) as the molecule, how does the growth inhibition read?
**A.** The growth inhibition was -2% (inactive).

**Q.** For Cc1ccc(CCC2=CCCc3c2ccc2ccccc32)cc1, which growth inhibition is on record?
**A.** Its growth inhibition is 63% (inactive).

**Q.** Which growth inhibition does the source give for O=[N+]([O-])c1cccc2nccc(NCCCO)c12 here?
**A.** Its growth inhibition is 4% (inactive).

**Q.** With Cc1ccc(-n2cc(-c3ccc(Cl)cc3)c(C#N)c2N)cc1 as the molecule, how does the growth inhibition read?
**A.** The growth inhibition was -33% (inactive).

**Q.** For Cc1ccc(S/N=C\c2ccccc2O)cc1, which growth inhibition is on record?
**A.** The growth inhibition was -59% (inactive).

**Q.** Which growth inhibition does the source give for O=C(O)C1OC1(c1cccc(Cl)c1)c1ccccc1Cl (stereo not drawn) here?
**A.** The growth inhibition was 30% (inactive).

**Q.** Which growth inhibition does the source give for NC(=S)N/N=C\c1nccc2ccccc12 here?
**A.** Its growth inhibition is -107% (inactive).

**Q.** Which growth inhibition does the source give for Clc1cccc(C(Nc2nncs2)Nc2nncs2)c1Cl here?
**A.** The growth inhibition was -6% (inactive).

**Q.** Which growth inhibition does the source give for O=C(OCC=C1CCCC1)c1cc([N+](=O)[O-])cc([N+](=O)[O-])c1 here?
**A.** The growth inhibition was -21% (inactive).

**Q.** Which growth inhibition does the source give for O=C(Nc1ccccc1)C(=O)C(C(=O)c1ccccc1)C(c1ccccc1)c1ccccc1 (stereo not drawn) here?
**A.** The growth inhibition was -2% (inactive).

**Q.** With N#CN1C2CCC1CC(=O)C2 as the molecule, how does the growth inhibition read?
**A.** The growth inhibition was 39% (inactive).

**Q.** Which growth inhibition does the source give for COc1ccccc1C(=O)OCC1CCCN2CCCCC12 (stereo not drawn) here?
**A.** The growth inhibition was 7% (inactive).

**Q.** Which growth inhibition does the source give for CCNc1nnc(CSc2nc(-c3ccccc3)c(-c3ccccc3)[nH]2)s1 here?
**A.** The growth inhibition was 36% (inactive).

**Q.** Which growth inhibition does the source give for O=C1c2ccccc2-c2n[nH]c3cccc1c23 here?
**A.** Its growth inhibition is 0% (inactive).
